Sampled rows, rich in hits. Any-hit rate of the full collection: about 1.8%.
PI5P4Ka inh: inhibitors of human PI5P4K alpha | P48426 | PI5P4Kalpha enzyme, ADP-Glo luminescence, 60 min; active compounds read low | max response, % | 1.2% of 330,000 active | AID 652105; active means max response of -50% or lower; inconclusive means between -30% and -50%; inactive means -30% or higher; further: value at the top dose of about 77 µM
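Reactions run in 0.038 M HEPES pH 7.4, 0.28 mM EGTA, 0.1% CHAPS and 5% DMSO, with PI5P4Kalpha, substrate, compound and 5 microM ATP final, one hour at room temperature. Readout is ADP-Glo luminescence.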
PI4K2A inh: blocks human PI4K2A kinase activity | Q9BTU6 | purified PI4K2A, ADP-Glo luminescence, 1 h; active compounds read low | activity change, negative = inhibition, % at 76.9 µM | 0.13% of 420,000 active | AID 1346378; in the data active means activity change below about -50%; inconclusive means mostly about -30% to -49%;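 further: -100% = wells without enzyme as full effect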
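Compounds are screened against recombinant PI4K2A using PI as substrate and ATP, the latter dispensed at 300 microM. Reactions run one hour at ambient temperature before ADP-Glo detection; full inhibition defined by wells lacking enzyme.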
Akt phos inh: inhibitors of Akt phosphorylation; Neuro2A IGF-stimulated pAkt S473 HTRF, 20 min; active compounds read low; activity change, % for hits at 50 µM; 0.32% of 360,000 active; AID 651550; in the data active means activity change below about -80%; inconclusive means mostly about -51% to -80%
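Neuro2A cells (4,500/well, DMEM with 0.5% FBS) were treated with compound at a single 50 µM final concentration, stimulated with 6 nM IGF for 20 min at 37 °C, and lysed. Phospho-Akt Ser473 was read by HTRF as 665/615 ratio ×10^4.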
CtBP-E1A blk: inhibitors of CtBP/E1A interaction | AID 651724 | activity change, % (test concentration not listed) | 0.49% of 340,000 active | AlphaScreen GST-E1A/His-CtBP binding, 1536-well; active compounds read low
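AlphaScreen with 125 nM GST-E1A and 125 nM His-CtBP (5X stocks) in Tris pH 8.0, 300 mM NaCl, BSA, Tween 20, TCEP. Compounds preincubated 2 h at 37 deg C, then glutathione donor/nickel acceptor beads added for 1 h at 37 deg C in dark.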
Six1-Eya2 inh: Six1/Eya2 interaction inhibition; Q15475+O00167; AlphaScreen GST-Six1/His-Eya2 binding, biochemical; active compounds read low; activity change, % (no concentration beside the values); 0.56% of 360,000 active; AID 651725
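AlphaScreen luminescence read after one hour at 37 °C in darkness. Pin-transferred compounds met GST-Six1 and His-Eya2 protein (5X stock 250 nM/500 nM) plus glutathione donor and Ni-chelate acceptor beads (5X, 50 ug/mL).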
* hit, by the source's call; i = inactive; ? = inconclusive; · = not tested or not shown. Unless noted, no stated cut-off is given here; in the data, active means activity change below about -65%; inconclusive means mostly about -30% to -63%; inactive means weaker than that. Unless noted, on the % scale 0 is the no-effect control and ±100 the full control effect.

SMILES	PI5P4Ka inh	PI4K2A inh	Akt phos inh	CtBP-E1A blk	Six1-Eya2 inh
C/C(=N\NC(=O)c1cc2ccccc2cc1O)c1ccc2c(c1)OCO2	-67*	-5	i	-17	3
CC1=C(C(=O)O)N2C(=O)[C@@H](NC(=O)C(N)c3ccccc3)[C@H]2SC1 (some centres not stated)	·	-2	·	·	·
Nc1nc2ccc([N+](=O)[O-])c(N)c2s1	-58*	-4	i	-72*	?
C(=C\c1ccco1)/c1nc2ccccc2[nH]1	-16	-23	i	·	-3
C/C(=N/NC(=O)c1cccs1)c1c(C)[nH]n(-c2nc3ccccc3s2)c1=O	?	-66*	i	?	?
c1ccc(Cc2nnc3sc(-c4ccncc4)nn23)cc1	·	-3	i	5	1
COc1cc2cccc(OC)c(=O)c2c(OC)c1OC	-2	0	i	8	4
COc1cccc(NC(=O)c2ccccc2-c2nc(-c3ccccc3)no2)c1	14	-3	i	4	12
CCN1C(=O)N[C@@H](c2cccc(C(F)(F)F)c2)[C@@H](C(=O)OC)[C@H]1C	1	-6	i	1	7
Cc1ccc(NC(=O)c2sc3nc[nH]c(=O)c3c2C)cc1C	·	-4	·	·	·
Cc1ccc(C(=O)N2CCN(c3ccccc3)CC2)cc1S(=O)(=O)N1CCCC1	6	10	-107%*	-2	4
Cn1cc(/C=N/NC(N)=S)c2ccccc21	3	5	i	0	-11
CC(=O)Nc1ccc(C=NNc2ccc([N+](=O)[O-])cc2S(=O)(=O)Nc2ccccc2C(=O)O)cc1	-64*	5	i	-13	-4
CSc1cccc(NC(C)C(=O)NCc2ccccc2)c1 (configuration not stated)	3	8	i	3	-10
CCN(CC)c1ccc(C(=C2C=CC(=[N+](CC)CC)C=C2)c2ccc(S(=O)(=O)O)cc2S(=O)(=O)[O-])cc1	-57*	-56*	i	?	?
CC1=C(C(=O)Nc2ccc(C)cc2C)C(c2ccccc2[N+](=O)[O-])n2ncc(C(=O)Nc3ccccc3)c2N1 (configuration not stated)	·	-1	·	·	·
COc1cc(/C=C(\C#N)C(=O)NC2CCCCC2)ccc1OCc1ccc(C(=O)O)cc1	-1	-11	i	-93*	?
CC(=O)Nc1cccc(C(=O)N2CCN(S(=O)(=O)c3ccc4ccccc4c3)CC2)c1	-7	3	i	-1	0
S=c1[nH]nc(-c2ccccn2)n1/N=C/c1ccco1	7	-11	i	0	-74*
Nc1cc2[nH]c(=O)c3ccccc3c2cc1[N+](=O)[O-]	-4	2	i	-72*	-72*
O=C(N/N=C/c1ccsc1)c1cc(-c2ccncc2)nc2ccccc12	0	-4	i	-5	-8
CCN1C(=O)[C@H]2[C@@H](c3ccc(C)cc3)N3C(=O)N(c4ccccc4)C(=O)[C@@]3(C)[C@H]2C1=O	13	-2	i	0	10
CCN(CC)c1ccc(/C=C(\C#N)C(N)=O)cc1	-2	13	i	6	-1
COC(=O)N/N=C/c1cc(Br)ccc1O	1	1	i	-1	-9
COc1cc([N+](=O)[O-])cc(/C=N/NC(=O)c2ccc(C)nc2)c1O	-6	3	i	-95*	-88*
SMILES	PI5P4Ka inh	PI4K2A inh	Akt phos inh	CtBP-E1A blk	Six1-Eya2 inh
Cc1ccc2c(c1)c1c(n2CC(O)Cn2nc(C)c(Br)c2C)C(=O)CCC1 (configuration not stated)	2	-5	i	7	8
CC(=O)c1ccc(-c2cnc3c(NC=O)cc(-c4ccc(N5CCN(C)CC5)cc4)cn23)cc1	-51*	-9	i	-19	-25
NC(c1csc(Nc2ncccn2)n1)C1CCCCC1 (configuration not stated)	11	3	i	-67*	?
Cc1ccc(NC(=O)CSc2nnc(CSc3nc(C)cc(C)n3)n2Cc2ccco2)c(C)c1	0	-3	i	3	-9
CN(C)S(=O)(=O)c1cccc(NC(=O)c2cc3c(cc2Cl)N2CCCCCC2=NS3(=O)=O)c1	-3	-1	i	1	-6
O=C1C=C(O)c2[nH]c(=O)ccc2C1=O	-57*	?	i	5	-18
O=C(CCSc1ccc(Cl)cc1)N1CCCCCC1	-1	2	·	8	3
Cc1ccc(C(=O)Oc2ccc([N+](=O)[O-])cc2)cc1S(=O)(=O)N1CCCCCC1	6	49	i	-4	-85*
Cc1nn(C2CCS(=O)(=O)C2)c(C)c1C=O (configuration not stated)	-67*	0	i	11	17
CCN(CC)c1ccc(/C=N/NC(=O)CNC(=O)C2COc3ccccc3O2)c(O)c1 (configuration not stated)	0	-2	i	?	-70*
Cn1c(CSc2nc3ccccc3s2)nnc1SCC(=O)NCCCN1CCOCC1	-4	6	-136%*	2	6
Clc1ccc(COc2ccccn2)cc1Cl	-5	12	-123%*	-11	0
Cc1cc(C)n2c(=S)[nH]nc2n1	-76*	-3	i	-3	3
Cn1c(NC(=O)C2CCCO2)cc(=O)n(C)c1=O (configuration not stated)	·	-1	i	8	2
Cc1ccc(N(Cc2ccccc2)C(=O)c2cc(S(=O)(=O)N3CCOCC3)ccc2F)cc1	-3	7	i	8	-11
COc1ccc(/C=C2/SC(=S)N(c3ccc(S(=O)(=O)Nc4nccs4)cc3)C2=O)cc1	-67*	-1	i	-30	-21
COc1ccc(CCNC(=O)CCCn2c(=O)c3ccccc3n(CC(=O)Nc3cc(Cl)ccc3C)c2=O)cc1OC	·	-3	·	·	·
O=C(O)c1ccccc1NS(=O)(=O)c1ccc(NNC(=S)Nc2ccc(OC(F)F)cc2)c([N+](=O)[O-])c1	-82*	-18	i	-16	?
O=C(CSc1ncccn1)N1CCc2ccccc2C1	-2	-4	i	·	7
O=C1CC(c2ccc(Cl)cc2)CC(=O)C1CS(=O)(=O)c1ccccc1 (configuration not stated)	-58*	-14	i	·	-1
COc1ccc(OCC(O)CNC(=O)c2c(-c3ccccc3)noc2C)cc1 (configuration not stated)	2	-5	i	9	3
CCC(=O)OC1(C)C(=O)C=C2C=C(c3ccsc3)OC=C2C1=O (configuration not stated)	-73*	-20	i	-8	-3
CC[C@@H](C)[C@@H]1CN([C@@H](CN2CCC[C@H]2CN2C(N)=NC[C@H]2C(C)C)C(C)C)C(=N)N1CCc1ccc(Cl)c(Cl)c1	3	-1	i	-26	1
O=C(NCC1CCCCC1)c1cc2ccccc2cc1O	5	0	i	-4	-2
O=C(O)c1ccc2c(c1)S(=O)(=O)c1cc(N3CCN(c4ncccn4)CC3)ccc1C2=O	-57*	4	i	0	2
Oc1ccc(CNc2ccccn2)c2cccnc12	·	-11	·	·	·
COc1ccc(CCNC(=O)CCn2cccc2)cc1OC	8	3	-101%*	-1	-3
